# Data reported in PubChem BioAssay (NCATS).
# Several values for one entry are separate records, joined by “and”; a condition that tells them apart may be missing. Equal values may be shown once. Results filed as inconclusive are left out. A call without a number means that no potency is given here. Some compounds were tested as several samples or in several runs, with calls that do not always agree. Activity calls are given as the source filed them. Unless noted, the call rests on the fitted dose curve; in most records, active means well fitted curve in the direction sought with a large enough effect; inconclusive means small, poorly fitted or top-dose-only effect, or another doubt; inactive means no such curve, though single readings can be large; an effect the other way counts as inactive or inconclusive.
# How the values were obtained:
# [1] = molecular target: Guanine nucleotide-binding protein G(i) subunit alpha-1 (Homo sapiens) (UniProt P63096); assay: qHTS Assay for Inhibitors of RGS12 GoLoco Motif Activity (Green Fluorophore) (AID 879);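 further: negative values mean loss of peptide binding seen as reduced polarization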
# Summary of the method: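 A drop in FITC polarization marked displacement of the FITC-tagged RGS12 GoLoco peptide (10 nM) from Gαi1 (50 nM). Compounds were incubated 10 min at room temperature in Tris pH 7.5 buffer containing 150 mM NaCl, 0.1 mM GDP and 0.05% NP40; unlabeled peptide titration served as control.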
# [2] = qHTS Assay for Identification of Small Molecule Antagonists for NFkB Signaling Pathway (AID 895; active means well fitted inhibition curve with a large enough effect in the signal ratio, with a control signal flat, not every such curve was filed as active; the % refers to the signal ratio)
# Summary of the method: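 NFkB-bla ME-180 cervical carcinoma cells with beta-lactamase reporter under NFkB response element; compounds added, then TNF alpha at 10 pM final (EC50), 5 h at 37 C. LiveBLAzer substrate 2 h, room temperature; emission 460/530 nm at 405 nm excitation.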
# [3] = Confirmation and Secondary Assay for Modulators of Hemoglobin Beta Chain Splicing at IVS2 654 locus (AID 910)
# Summary of the method: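 HeLa cells stably carrying EGFP interrupted by mutant beta-globin IVS2-654 intron (CMV-driven) were treated with compound for 2 days at 37C; corrected splicing was scored as total peak GFP intensity per well (488 nm excitation, 500-520 nm emission).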
# [4] = Confirmation and Secondary Assay for Modulators of Hemoglobin Beta Chain Splicing at IVS2 705 locus (AID 930);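 further: HeLa cells stably expressing the EGFP-705 splicing reporter; GFP fluorescence per well restored by corrected splicing of the IVS2-705 intron in EGFP; series mostly up to about 46 µM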
# Summary of the method: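 Read-out: total peak GFP fluorescence per well (488 nm excitation, 500-520 nm emission) by laser-scanning cytometry. Cells: HeLa EGFP-705 splicing reporter, 2 days compound exposure in Optimem/2% FCS.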
# [5] = molecular target: Muscarinic acetylcholine receptor M1 (Rattus norvegicus) (UniProt P08482); assay: qHTS Assay for Antagonists of Acetylcholine Muscarinic M1 Receptor: Kinetic Measurement of Intracellular Calcium Response (AID 943); further: nearly all actives have a fitted effect of over 75% in size; further: potency means the concentration at half of the fitted maximal effect
# Summary of the method: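 Antagonism measured as reduction of carbachol-evoked (EC80, 100 nM final) calcium flux in rat M1-CHO cells after 10 min compound exposure. Fluo-4 signal read kinetically; ratio of maximal to basal fluorescence.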
# [6] = molecular target: Muscarinic acetylcholine receptor M1 (Rattus norvegicus) (UniProt P08482); assay: qHTS Assay for Antagonists of Acetylcholine Muscarinic M1 Receptor: Measurement of IP-One Response (AID 944); further: nearly all actives have a fitted effect of over 75% in size; further: potency means the concentration at half of the fitted maximal effect
# Summary of the method: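 IP1 accumulation measured via TR-FRET between d2-IP1 and Eu-cryptate anti-IP1 antibody after carbachol (200 nM, EC80) stimulation for 30 min; rat M1-transfected CHO cells received compound 10 min before agonist.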
# [7] = molecular target: Cytochrome P450 3A4 (Homo sapiens) (UniProt P08684); assay: qHTS Assay for Activators of Cytochrome P450 3A4 (AID 885); further: nearly all actives have a fitted effect of over 65% in size
# Summary of the method: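 CYP3A4 activity: Luciferin-PPXE O-dealkylation, 25uM substrate, 200mM KPO4, RT throughout. Read-out is luciferase luminescence; higher values reflect activation.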
# [8] = qHTS Assay for Identification of Small Molecule Agonists for Thrombopoietin (TPO) Signaling Pathway (AID 917); further: potency means the concentration at half of the fitted maximal effect
# Summary of the method: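 Quantitative HTS for pathway activators: compounds were pin-transferred onto IL-3-starved Ba/F3 cells expressing human TPO receptor, TPO was added at its EC50 (26 pM final), and after 24 hrs at 37 C reporter luciferase was measured.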
# [9] = molecular target: Cytochrome P450 2C19 (Homo sapiens) (UniProt P33261); assay: qHTS Assay for Inhibitors and Substrates of Cytochrome P450 2C19 (AID 899); further: nearly all actives have a fitted effect of over 60% in size; further: potency means the concentration at half of the fitted maximal effect
# Summary of the method: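 In 50mM KPO4, the reaction held 5nM enzyme and KM-level (10uM) Luciferin-H EGE; it ran 60 min at 37C after NADPH regeneration and a 10 min compound preincubation. Luminescence values were scaled to 57uM ketoconazole as complete inhibition.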
# [10] = qHTS Assay for Identification of Small Molecule Antagonists for Thrombopoietin (TPO) Signaling Pathway (AID 918); conditions: TPO-dependent cell signaling reporter, antagonist mode; further: potency means the concentration at half of the fitted maximal effect; nearly all actives have a fitted effect of over 60% in size
# Summary of the method: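 Inhibition read as reduced luciferase luminescence after 24 h at 37 C in IL-3-deprived Ba/F3 cells carrying human TPO receptor and GPIIb-promoter reporter, stimulated with 26 pM TPO (final, its EC50) alongside compound.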
# [11] = qHTS Assay for Identification of Small Molecule Agonists for Hypoxia Response Element Signaling Pathway (AID 914; active means well fitted activation curve with a large enough effect in the signal ratio, with a control signal flat, not every such curve was filed as active; the % refers to the signal ratio); conditions: ME-180 (cervical carcinoma) HRE-bla reporter, beta-lactamase ratio, CoCl2, 17 h; stronger effect = higher value
# Summary of the method: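 HRE-bla ME-180 cells, overnight plating in Opti-MEM with 0.5% dialyzed FBS; cpd titration + EC50 CoCl2, 17 h, 37 degrees Celsius; CCF4 2.5 h RT; 460/530 nm ratio; AC50.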
# [12] = molecular target: Cytochrome P450 2D6 (Homo sapiens) (UniProt P10635); assay: qHTS Assay for Inhibitors and Substrates of Cytochrome P450 2D6 (AID 891); further: nearly all actives have a fitted effect of over 60% in size; further: potency means the concentration at half of the fitted maximal effect
# Summary of the method: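 Luminescent read-out of luciferin formed by 5 nM human CYP2D6 demethylating 30 uM Luciferin-ME EGE (Km level) over 60 min at room temperature after NADPH regeneration addition. Data normalized to full inhibition by 1.43 uM quinidine.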
# [13] = qHTS Assay for Identification of Small Molecule Agonists for NFkB Signaling Pathway (AID 928; calls by dose curve); conditions: NFkB beta-lactamase reporter cells, blue/green ratio
# Summary of the method: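 Activators were sought with TNF alpha co-added at 10 pM final (its EC50) to beta-lactamase reporter cells. Cells were plated in OPTI MEM with 0.5% FBS and exposed for 5 hrs at 37 C. The FRET substrate ratio was read at 460 and 530 nm.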
# Cytochrome P450 2C19 (Homo sapiens), sequence (P33261 whole entry, looked up): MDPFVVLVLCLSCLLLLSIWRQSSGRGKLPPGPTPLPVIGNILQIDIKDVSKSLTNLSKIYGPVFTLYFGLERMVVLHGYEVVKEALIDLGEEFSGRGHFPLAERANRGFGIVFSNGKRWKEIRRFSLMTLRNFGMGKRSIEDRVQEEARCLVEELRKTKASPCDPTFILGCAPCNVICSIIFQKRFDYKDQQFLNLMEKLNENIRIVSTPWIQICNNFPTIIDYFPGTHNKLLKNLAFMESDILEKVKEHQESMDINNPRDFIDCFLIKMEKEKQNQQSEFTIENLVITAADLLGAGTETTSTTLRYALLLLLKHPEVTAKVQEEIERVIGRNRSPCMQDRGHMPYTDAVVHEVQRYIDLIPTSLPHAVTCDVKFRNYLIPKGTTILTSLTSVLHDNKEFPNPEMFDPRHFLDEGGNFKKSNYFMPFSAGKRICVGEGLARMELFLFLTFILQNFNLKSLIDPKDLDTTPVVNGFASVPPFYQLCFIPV
# Muscarinic acetylcholine receptor M1 (Rattus norvegicus), sequence (P08482 whole entry, looked up): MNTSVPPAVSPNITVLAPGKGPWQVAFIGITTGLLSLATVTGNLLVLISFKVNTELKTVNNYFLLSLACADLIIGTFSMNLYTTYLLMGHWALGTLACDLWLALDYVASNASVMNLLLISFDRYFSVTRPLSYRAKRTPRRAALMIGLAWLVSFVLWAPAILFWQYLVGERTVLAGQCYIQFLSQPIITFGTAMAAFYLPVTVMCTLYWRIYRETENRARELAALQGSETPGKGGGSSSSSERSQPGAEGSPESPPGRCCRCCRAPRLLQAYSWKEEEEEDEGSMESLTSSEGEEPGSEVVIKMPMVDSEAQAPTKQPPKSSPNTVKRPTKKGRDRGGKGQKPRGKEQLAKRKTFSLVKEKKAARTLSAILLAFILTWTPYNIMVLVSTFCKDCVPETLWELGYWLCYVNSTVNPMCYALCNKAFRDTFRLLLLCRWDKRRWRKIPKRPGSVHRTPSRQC
# Cytochrome P450 3A4 (Homo sapiens), sequence (P08684 whole entry, looked up): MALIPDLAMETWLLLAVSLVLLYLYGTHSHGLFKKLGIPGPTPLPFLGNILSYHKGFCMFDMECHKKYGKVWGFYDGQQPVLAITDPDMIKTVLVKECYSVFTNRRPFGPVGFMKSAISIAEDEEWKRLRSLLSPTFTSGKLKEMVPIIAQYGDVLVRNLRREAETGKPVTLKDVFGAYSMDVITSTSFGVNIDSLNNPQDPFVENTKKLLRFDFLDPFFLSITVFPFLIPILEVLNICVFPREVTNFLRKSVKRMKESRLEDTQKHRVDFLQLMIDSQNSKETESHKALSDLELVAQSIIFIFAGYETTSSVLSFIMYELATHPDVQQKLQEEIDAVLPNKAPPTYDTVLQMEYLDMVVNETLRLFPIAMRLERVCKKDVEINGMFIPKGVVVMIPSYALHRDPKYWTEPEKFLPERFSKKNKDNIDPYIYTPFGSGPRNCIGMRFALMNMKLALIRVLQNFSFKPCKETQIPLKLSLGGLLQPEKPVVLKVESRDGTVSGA
# Cytochrome P450 2D6 (Homo sapiens), sequence (P10635 whole entry, looked up): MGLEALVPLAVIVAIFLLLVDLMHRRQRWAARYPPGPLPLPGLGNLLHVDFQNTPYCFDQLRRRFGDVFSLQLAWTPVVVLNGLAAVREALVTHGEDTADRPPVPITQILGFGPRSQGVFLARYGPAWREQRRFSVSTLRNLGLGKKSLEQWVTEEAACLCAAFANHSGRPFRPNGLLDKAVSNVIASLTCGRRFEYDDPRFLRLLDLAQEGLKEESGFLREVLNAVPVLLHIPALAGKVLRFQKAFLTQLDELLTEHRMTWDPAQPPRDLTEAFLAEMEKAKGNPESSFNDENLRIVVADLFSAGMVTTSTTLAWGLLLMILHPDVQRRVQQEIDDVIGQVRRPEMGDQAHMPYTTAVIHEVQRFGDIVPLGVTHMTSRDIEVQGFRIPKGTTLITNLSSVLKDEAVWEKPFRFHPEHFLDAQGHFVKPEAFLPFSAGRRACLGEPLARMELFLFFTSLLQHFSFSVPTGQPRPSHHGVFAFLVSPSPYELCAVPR
# Guanine nucleotide-binding protein G(i) subunit alpha-1 (Homo sapiens), sequence (P63096 whole entry, looked up): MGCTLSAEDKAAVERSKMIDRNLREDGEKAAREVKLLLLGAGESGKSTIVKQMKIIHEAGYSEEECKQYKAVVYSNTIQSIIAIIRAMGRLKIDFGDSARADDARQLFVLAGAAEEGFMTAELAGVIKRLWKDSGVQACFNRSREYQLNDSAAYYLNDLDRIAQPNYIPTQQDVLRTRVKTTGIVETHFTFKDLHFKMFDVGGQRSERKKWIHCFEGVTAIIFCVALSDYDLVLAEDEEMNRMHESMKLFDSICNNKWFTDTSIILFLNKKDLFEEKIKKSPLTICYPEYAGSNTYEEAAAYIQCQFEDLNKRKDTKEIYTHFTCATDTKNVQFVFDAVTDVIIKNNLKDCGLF
structure (smiles),measurement,setting,value
O=c1[nH]c2cc(Cl)c(Cl)cc2[nH]c1=O,outcome,[1],inactive
same,Potency,[2],inactive
same,outcome,[3],inactive
same,outcome,[4],inactive
same,Potency,[5],inactive
same,Potency,[6],inactive
CCN1/C(=C/C(C)=O)Sc2ccc(OC)cc21,outcome,[1],inactive
same,Potency,[7],inactive
same,Potency,[5],inactive
same,Potency,[6],inactive
N[C@@H](CC(=O)O)C(=O)O,outcome,[1],inactive
same,Potency,[8],inactive
same,Potency,[5],inactive
same,Potency,[6],inactive
O=S(=O)(c1cccc2c(I)cccc12)N1CCCNCC1,outcome,[1],inactive
same,Potency,[8],inactive
same,Potency,[5],inactive
same,Potency,[6],inactive
CN(C)C(N)=NCCC[C@H](N)C(=O)O,outcome,[1],inactive
same,Potency,[9],inactive
same,Potency,[8],inactive
same,Potency,[5],inactive
same,Potency,[6],inactive
NCCCS(=O)(=O)O,outcome,[1],inactive
same,outcome,[3],inactive
same,outcome,[4],inactive
same,Potency,[5],inactive
same,Potency,[6],inactive
NCCNC(=O)c1ncsc1-c1cccc(F)c1,outcome,[1],inactive
same,Potency,[7],inactive
same,Potency,[6],inactive
CN(C)c1nc(N)c(C(=O)N=C(N)N)nc1Cl,outcome,[1],inactive
same,Potency,[7],inactive
same,Potency,[8],inactive
same,Potency,[6],inactive
CC(=O)SCC[N+](C)(C)C,outcome,[1],inactive
same,Potency,[2],inactive
same,Potency,[9],inactive
same,Potency,[8],inactive
same,Potency,[5],inactive
same,Potency,[6],inactive
O=C(O)c1cc(=O)c2ccccc2[nH]1,outcome,[1],inactive
same,outcome,[3],inactive
same,Potency,[8],inactive
same,outcome,[4],inactive
same,Potency,[6],inactive
CC1(C)CCC=[N+]1[O-],outcome,[1],inactive
same,Potency,[8],inactive
same,Potency,[5],inactive
same,Potency,[6],11.2 µM (active)
Clc1ccc(N2CCN(Cc3c[nH]c4ncccc34)CC2)cc1,outcome,[1],inactive
same,Potency,[8],inactive
same,Potency,[6],inactive
COC1=C(OC)C(=O)c2ccccc2C1=O,outcome,[1],inactive
same,Potency,[7],inactive
same,Potency,[10],3.98 µM (active)
Cn1c(=O)c2[nH]c(-c3ccccc3)nc2n(C)c1=O,outcome,[1],inactive
same,Potency,[2],inactive
same,Potency,[8],inactive
same,Potency,[6],inactive
C[N+](C)(CCCCCC[N+](C)(C)CCCN1C(=O)c2cccc3cccc(c23)C1=O)CCCN1C(=O)c2cccc3cccc(c23)C1=O,outcome,[1],inactive
same,Potency,[7],inactive
same,Potency,[8],inactive
same,Potency,[5],0.398 µM (active)
same,Potency,[6],0.398 µM (active)
c1ccc(-c2ccccn2)nc1,outcome,[1],inactive
same,Potency,[8],inactive
same,Potency,[5],inactive
same,Potency,[6],inactive
C[N+]1(C)CCC(OC(=O)C(c2ccccc2)c2ccccc2)CC1,outcome,[1],inactive
same,Potency,[2],inactive
same,activation,[11],0.751% (inactive)
same,Potency,[8],inactive
same,Potency,[5],0.0158 µM (active)
same,Potency,[6],0.0112 µM (active)
O=C(Nc1cccc(C(=O)Nc2ccc(S(=O)(=O)O)c3cc(S(=O)(=O)O)cc(S(=O)(=O)O)c23)c1)Nc1cccc(C(=O)Nc2ccc(S(=O)(=O)O)c3cc(S(=O)(=O)O)cc(S(=O)(=O)O)c23)c1,outcome,[1],inactive
same,Potency,[7],inactive
same,activation,[11],-24.7% (inactive)
same,Potency,[8],inactive
same,Potency,[5],inactive
CCCCCCCC/C=C\CCCCCCCC(=O)NCCO,outcome,[1],inactive
same,Potency,[7],inactive
same,Potency,[8],inactive
same,Potency,[5],inactive
same,Potency,[6],inactive
NO,outcome,[1],inactive
same,Potency,[8],inactive
same,Potency,[6],inactive
O=c1[nH]c2cc(C(F)(F)F)ccc2n1-c1cc(C(F)(F)F)ccc1O,outcome,[1],inactive
same,Potency,[8],inactive
same,Potency,[5],inactive
same,Potency,[6],inactive
COc1cc(OC)c(/C=C2/C(=O)Nc3ccccc32)c(OC)c1,outcome,[1],inactive
same,Potency,[2],inactive
CN1CCc2cc(NC(=O)Nc3cccnc3)ccc21,outcome,[1],inactive
same,Potency,[7],inactive
same,Potency,[8],1.58 µM (active)
same,Potency,[5],inactive
CC(C)NC[C@H](O)COc1cccc2[nH]ccc12,outcome,[1],inactive
same,Potency,[8],inactive
NC[C@@H]1O[C@H](C23CC4CC(CC(C4)C2)C3)Cc2c1ccc(O)c2O,outcome,[1],inactive
same,Potency,[7],inactive
same,Potency,[10],10 µM (active)
same,Potency,[5],inactive
same,Potency,[6],inactive
NC(=O)C(=O)O,outcome,[1],inactive
same,Potency,[8],inactive
same,Potency,[5],inactive
same,Potency,[6],inactive
CC(C)Cc1ccc([C@H](C)C(=O)O)cc1,outcome,[1],inactive
same,Potency,[12],inactive
same,Potency,[8],inactive
CN1CCc2ccccc2Cc2[nH]c3ccccc3c2CC1,outcome,[1],inactive
same,Potency,[8],inactive
same,Potency,[6],15.8 µM (active)
CN1[C@@H]2CC[C@H]1CC(OC(c1ccccc1)c1ccccc1)C2 (stereo not given in full),outcome,[1],inactive
same,Potency,[12],2 µM (active) and 1.26 µM (active)
same,activation,[11],14.9% (inactive) and 19% (inactive)
same,Potency,[8],inactive
COc1ccc(/C=C/C(=O)Nc2ccccc2C(=O)O)cc1OC,outcome,[1],inactive
same,Potency,[7],inactive
same,Potency,[6],inactive
O=C1NC(O)=NC1(c1ccccc1)c1ccccc1,outcome,[1],inactive
same,Potency,[8],inactive
COc1cc2c(CCNC(C)=O)c[nH]c2cc1Cl,outcome,[1],inactive
same,Potency,[7],inactive
same,Potency,[9],inactive and 5.01 µM (active)
same,Potency,[13],3.16 µM (active)
O=Nc1ccc2oc(=O)ccc2c1,outcome,[1],inactive
same,Potency,[10],5.01 µM (active)
same,Potency,[5],inactive
same,Potency,[6],inactive
NCCCCCCCCCCN,outcome,[1],inactive
same,Potency,[8],inactive
same,Potency,[6],inactive
